This passage reports cell number results from the supplement of paper PMC7156485.

± gives the standard deviation of the averaged measurements.
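Further: TDF denotes transformed human dermal fibroblasts of mesenchymal origin.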

In the experiment the test system is TDF. Kind of experiment: cell number relative to DMSO (% of DMSO); higher = more cells (less growth inhibition / toxicity). To be noted: concentration: 10 µM; 24 h. A digest of the protocol:
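Six fields per well were imaged at ×10 after the cells were fixed in 3.7% formaldehyde and stained with a rabbit anti-H1.0 antibody, an AlexaFluor 647 secondary and DAPI. The HCC1569 and TDF cells had been plated at 800 per well in 384-well plates (RPMI, 10% FBS) and treated in triplicate with compounds at 10 µM for 24 h at 37 °C. The values are the median of replicates of H1.0 nuclear intensity or cell number, as percent of the plate control. Smoothing for positional effects was applied to HCC1569 data.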
Molecule `O=C1NCN(c2ccccc2)C12CCN(CCCC(c1ccc(F)cc1)c1ccc(F)cc1)CC2` [Fluspirilene] registered a cell number of 87.1 ± 7.5.

For the molecule `Cc1[nH]c2ccccc2c1CCNC(=O)c1cccs1` [N-[2-(2-methyl-1H-indol-3-yl)ethyl]-2-thiophenecarboxamide], the cell number worked out at 95.5.

For the molecule `Cl.c1ccc2c(CC3=NCCN3)cccc2c1` [Naphazoline hydrochloride], the cell number came to 108.

In the case of `CC1OC(OC2C(Oc3cc(O)c4c(c3)OC(c3ccc(O)cc3)CC4=O)OC(CO)C(O)C2O)C(O)C(O)C1O` (stereo not given) [Naringin], the cell number was determined as 99.

As to `O=c1[nH]c2ccccc2n1CCN1CCN(c2cccc(C(F)(F)F)c2)CC1`, the cell number was found to be 111.

The molecule `CSc1ccc(/C=C2/C(C)=C(CC(=O)O)c3cc(F)ccc32)cc1` had a cell number of 105.

`CS(=O)(=O)O.NC(=NC(=O)c1nc(Cl)c(N)nc1N)Nc1ccccc1` [Phenamil methanesulfonate] had a cell number of 116.

The molecule `CC(C(=O)O)c1ccc(CC2CCCC2=O)cc1` (stereo not given) [loxoprofen] displayed a cell number of 95.9.

`CSc1cccc(Nc2ncc3cc(-c4c(Cl)cccc4Cl)c(=O)n(C)c3n2)c1` registered a cell number of 6.26.

In turn, `CCCCCCCCCCCCC(=O)O` [Tridecanoic acid] displayed a cell number of 92.9.

Molecule `Cn1cc[nH]c1=S` [Methimazole] gave a cell number of 103.

`COC1=C2CC(C)=c3c(C(C)=O)c(OC)c(O)c4c3c2c2c(cc(OC)c3c(OC)cc(O)c4c32)C(=O)C1=O` [Hypocrellin B] yielded a cell number of 95.

The molecule `Cl.Cl.Nc1nccc(-c2c(-c3ccc(F)cc3)ncn2C2CCCCC2)n1` yielded a cell number of 92.2.

As for `CN(C)c1ccc(O)c2c1CC1CC3C(N(C)C)C(=O)C(C(N)=O)=C(O)C3(O)C(=O)C1=C2O` (stereo not given) [Minocycline], the cell number came to 101.

In turn, `CCCN(CCc1ccccc1)C1CCc2c(O)cccc2C1` (stereo not given) [2-(N-Phenethyl-N-propyl)amino-5-hydroxytetralin] had a cell number of 96.6.

Turning to `CCCCCCCCC=CCCCCCCCC(=O)OCC(O)COP(=O)(O)O` (stereo not given) [Lysophosphatidic acid], the cell number was found to be 104.

As for `CCCCCCCCCCCCCCCC(=O)NCCc1ccc(O)c(O)c1` [Palmitoyl dopamine], the cell number turned out to be 101.

Turning to `O=C(O)C1CCCNC1C(=O)O` (mixture of isomers), the cell number turned out to be 110.

Molecule `CCCCCC(O)C=CC1C(O)CC(O)C1CC=CCCCC(=O)O` (stereo not given) [Prostaglandin F2a] returned a cell number of 107.

`CN1CCN(C2=Nc3ccccc3Sc3ccc(Cl)cc32)CC1` [Clothiapine] showed a cell number of 88.9.

`O=C(O)CP(=O)(O)O` [Phosphonoacetic acid] yielded a cell number of 109.

`Cc1cc(Nc2cc(N3CCN(C)CC3)nc(Sc3ccc(NC(=O)C4CC4)cc3)n2)n[nH]1` [Tozasertib] yielded a cell number of 46.5.

Take `CCCCCC=CCC=CCC=CC=CC(O)CCCC(=O)O` (stereo not given): the cell number is 103.

For `CCCCCC=CCC=CC=CC=CC(SCC(NC(C)=O)C(=O)O)C(O)CCCC(=O)O` (stereo not given) [N-Acetyl-leukotriene E4], the cell number was 102.

`O=C1c2ccccc2-c2n[nH]c3cccc1c23` [JNK Inhibitor II] had a cell number of 112.

`CCC(C)C(=O)OC1CCC=C2C=CC(C)C(CCC3CC(O)CC(=O)O3)C21` (stereo not given) [Mevastatin] showed a cell number of 87.1 ± 6.8.

With `Cl.O=C(c1ccc(OCCN2CCCCC2)cc1)c1c(-c2ccc(O)cc2)sc2cc(O)ccc12` [Raloxifene hydrochloride], the cell number worked out at 100.

`O=c1c(O)c(-c2cc(O)c(O)c(O)c2)oc2cc(O)ccc12` [Robinetine] yielded a cell number of 105.

For `CCCCCCCCc1ccc(CCC(N)(CO)CO)cc1.Cl`, the cell number was found to be 17.4.

On to `CCCN(CCC)C(=O)C(CCC(=O)O)NC(=O)c1ccccc1` (stereo not given) [Proglumide], for which the cell number is 112.

As for `CN1CCN(c2c(F)cc3c(=O)c(C(=O)O)cn4c3c2SCC4)CC1` [Rufloxacin], the cell number was 94.7.

On to `OCCn1cc(-c2cnc3nnn(Cc4ccc5ncccc5c4)c3n2)cn1`, for which the cell number was found to be 98.7.

`CCc1nn(CCCN2CCN(c3cccc(Cl)c3)CC2)c(=O)n1CCOc1ccccc1` yielded a cell number of 95.

For the molecule `CC1CNc2c(cccc2S(=O)(=O)NC(CCCN=C(N)N)C(=O)N2CCC(C)CC2C(=O)O)C1` (stereo not given) [Argatroban], the cell number was determined as 104.

`CN(C)C(=O)COC(=O)Cc1ccc(OC(=O)c2ccc(N=C(N)N)cc2)cc1.CS(=O)(=O)O` yielded a cell number of 115.

Regarding `Cc1cc2cc3c(C)cc(=O)oc3c(C)c2o1` [4,5',8-Trimethylpsoralen], the cell number worked out at 102.

For the molecule `OC1C=C2CCN3Cc4cc5c(cc4C(C1O)C23)OCO5` (stereo not given) [Lycorine], the cell number was 53.3.

`CCC1(O)CC(OC2CC(N(C)C)C(OC3CC(O)C(OC4CCC(=O)C(C)O4)C(C)O3)C(C)O2)c2c(cc3c(c2O)C(=O)c2c(O)cccc2C3=O)C1C(=O)OC` (stereo not given) [Aclarubicin] yielded a cell number of 55.5.

`O=C1CCC(N2C(=O)c3ccccc3C2=O)C(=O)N1` (racemic) had a cell number of 108.

Regarding `OCC(CO)(CO)NCC(O)Cn1c2ccc(Cl)cc2c2cc(Cl)ccc21` (stereo not given), the cell number amounted to 76.8.
